# In PubChem BioAssay:
# Target: NADPH oxidase 5 (Homo sapiens) (UniProt Q96PH1)
# Test: compounds shifting NOX5 Amplex Red fluorescence – cell-based, HEK293-NOX5, NOX inhibitor project, primary screen (AID 1161)
# Settings: HEK293-NOX5, ionomycin, 45 min, higher = more signal
# NADPH oxidase 5 (Homo sapiens), sequence (Q96PH1 whole entry, looked up): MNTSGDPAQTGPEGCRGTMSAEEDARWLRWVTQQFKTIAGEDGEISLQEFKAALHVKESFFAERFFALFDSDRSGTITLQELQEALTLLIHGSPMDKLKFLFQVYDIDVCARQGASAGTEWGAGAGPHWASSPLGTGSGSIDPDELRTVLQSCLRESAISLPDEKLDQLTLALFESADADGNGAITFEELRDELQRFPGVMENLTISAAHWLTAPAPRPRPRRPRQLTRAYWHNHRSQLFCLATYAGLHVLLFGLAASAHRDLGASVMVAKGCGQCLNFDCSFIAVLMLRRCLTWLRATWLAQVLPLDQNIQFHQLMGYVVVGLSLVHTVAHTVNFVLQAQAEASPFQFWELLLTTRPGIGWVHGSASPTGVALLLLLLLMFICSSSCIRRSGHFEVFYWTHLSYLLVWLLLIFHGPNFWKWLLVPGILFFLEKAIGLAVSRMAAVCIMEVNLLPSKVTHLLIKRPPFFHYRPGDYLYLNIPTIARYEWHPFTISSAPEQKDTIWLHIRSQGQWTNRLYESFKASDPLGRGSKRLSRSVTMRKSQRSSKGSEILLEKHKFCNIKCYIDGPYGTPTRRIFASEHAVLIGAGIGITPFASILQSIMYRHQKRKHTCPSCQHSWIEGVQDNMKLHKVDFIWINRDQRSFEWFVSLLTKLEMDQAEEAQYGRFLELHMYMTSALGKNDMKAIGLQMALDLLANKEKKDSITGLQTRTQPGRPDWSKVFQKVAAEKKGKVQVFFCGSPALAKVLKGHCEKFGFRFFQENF
row,Structure (SMILES),z-score
1,CO[C@H]1COC(=O)[C@H](CCSC)NC(=O)CC=C[C@@H](C)[C@H](OC)COC(=O)[C@@H](OCc2ccccc2)C=C[C@@H]1C,-0.911
2,COc1ccc(OC[C@H]2CN3[C@@H](CC[C@@H](C)[C@@H]3c3ccc(Br)cc3)C(=O)O2)cc1,-0.392
3,COc1ccc(O[C@H]2C=C[C@@H](c3ccccc3)O[C@@H]2CO)cc1,-2.07
